According to PubChem BioAssay (NCATS):
Records with an inconclusive call do not appear. Activity calls are given as the source filed them. Unless noted, the call rests on the fitted dose curve; in most records, active means well fitted curve in the direction sought with a large enough effect; inconclusive means small, poorly fitted or top-dose-only effect, or another doubt; inactive means no such curve, though single readings can be large; an effect the other way counts as inactive or inconclusive.

Legend:
[1] = qHTS to identify inhibitors of the type 1 interferon - major histocompatibility complex class I in skeletal muscle: primary screen against the NCATS Pharmaceutical Collection (AID 1347407);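 further: luminescence of HiBiT knocked into endogenous HLA-B as interferon-induced MHC class I level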
In short: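 A qHTS format is used: 8-point, 1:5 compound series with 46 uM top final concentration, applied alongside 4 ng/ml IFN-beta to HLA-B*08:01-HiBiT knock-in myoblasts. Luminescence is measured after 24 h treatment.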

[2] = target: Protein phosphatase 1D (Homo sapiens) (UniProt O15297); test: RapidFire Mass Spectrometry qHTS Assay for Modulators of WT P53-Induced Phosphatase 1 (WIP1) (AID 1347424);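 further: amount of dephosphorylated VEPPL-S-QETFS peptide product formed by WIP1; series mostly up to about 63 µM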
Protein phosphatase 1D (Homo sapiens), sequence (O15297 whole entry, looked up): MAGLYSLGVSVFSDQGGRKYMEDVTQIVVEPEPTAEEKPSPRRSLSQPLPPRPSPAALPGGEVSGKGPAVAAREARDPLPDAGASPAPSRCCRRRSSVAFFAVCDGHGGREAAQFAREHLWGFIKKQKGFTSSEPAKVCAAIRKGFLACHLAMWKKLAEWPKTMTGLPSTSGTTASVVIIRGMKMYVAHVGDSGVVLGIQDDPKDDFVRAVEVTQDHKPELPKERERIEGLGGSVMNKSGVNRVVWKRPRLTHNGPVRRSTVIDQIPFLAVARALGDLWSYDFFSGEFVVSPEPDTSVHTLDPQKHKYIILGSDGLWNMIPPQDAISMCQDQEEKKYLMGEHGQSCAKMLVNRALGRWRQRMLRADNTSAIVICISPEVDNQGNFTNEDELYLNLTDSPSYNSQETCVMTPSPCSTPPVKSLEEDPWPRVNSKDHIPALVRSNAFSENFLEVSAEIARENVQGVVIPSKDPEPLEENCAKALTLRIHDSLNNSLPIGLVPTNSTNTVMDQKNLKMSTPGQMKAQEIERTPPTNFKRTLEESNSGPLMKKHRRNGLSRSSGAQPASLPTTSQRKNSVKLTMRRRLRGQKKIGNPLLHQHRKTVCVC
In short: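 10 nM WIP1 preincubated with compounds 1 hr at room temperature in pH 7.5 Tris buffer with 30 mM MgCl2, 1 mM TCEP; 2 uM VEPPL-pS-QETFS phosphopeptide for 5 min, formic acid quench; dephosphorylated product quantified by RapidFire MS against labelled standard.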

[3] = target: Protein phosphatase 1D (Homo sapiens) (UniProt O15297); test: Rhodamine-PBP qHTS Assay for Modulators of WT P53-Induced Phosphatase 1 (WIP1) (AID 1347425)
In short: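 The read-out is the change in Rhodamine-PBP fluorescence (f1 - f0, ex 525/em 598 nm) as Pi is released, read each minute for 11 min. Final reaction: 5 nM WIP1, 10 uM phosphopeptide VEPPL-pS-QETFS, 10 uM Rh-PBP, 50 mM Tris-HCl pH 7.5, 30 mM MgCl2. Compound was preincubated with enzyme for 1 hour at room temperature.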

[4] = Primary qHTS for inhibitors of SARS-S pseudo-typed particle cell entry (AID 1479145; calls by dose curve; further: nearly all actives have a fitted effect of over 45% in size; further: potency means the concentration at half of the fitted maximal effect)
[5] = Primary qHTS for Huh7 cytotoxicity: counterscreen for inhibitors of MERS-S pseudotyped particle cell entry (AID 1479147; calls by dose curve)
[6] = Primary qHTS for inhibitors of MERS-S pseudo-typed particle cell entry (AID 1479149; calls by dose curve; further: nearly all actives have a fitted effect of over 60% in size)
[7] = Primary qHTS for Vero E6 cytotoxicity: counterscreen for inhibitors of SARS-S pseudo-typed particle cell entry (AID 1479150; calls by dose curve)
[8] = Primary qHTS for inhibitors of La Crosse Virus (LACV) - induced cell death in SH-SY5Y cells (AID 1508616);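 further: top concentration of the series differs between compounds; higher means more rescue of cells from virus-induced death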
In short: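 SH-SY5Y cells (6000/well) plated 24 h, then given compounds by pin transfer and LACV at 0.01 MOI for 6 days at 37C. Viability measured by ATPLite luminescence, normalized to infected DMSO and uninfected DMSO.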

[9] = target: Calcium and integrin-binding protein 1 (Homo sapiens) (UniProt Q99828); test: Confirmatory qHTS for Identification of Calcium Integrin Binding Protein 1 (CIB1) Competitor (AID 1508617); further: nearly all actives have a fitted effect of over 65% in size; further: potency means the concentration at half of the fitted maximal effect
Calcium and integrin-binding protein 1 (Homo sapiens), sequence (Q99828 whole entry, looked up): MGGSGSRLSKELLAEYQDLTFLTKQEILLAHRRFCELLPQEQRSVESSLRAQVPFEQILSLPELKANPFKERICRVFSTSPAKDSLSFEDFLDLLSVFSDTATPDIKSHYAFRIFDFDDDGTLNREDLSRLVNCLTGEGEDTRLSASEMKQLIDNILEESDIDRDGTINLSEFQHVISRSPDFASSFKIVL
In short: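 Compounds at up to 114 uM final met 1 uM GST-tagged CIB1 for 15 min at room temperature (HEPES pH 7.4, 5 mM CaCl2). FITC-labelled alphaIIb peptide, 100 nM, added; polarization read after 15 min more.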

Measured: Potency

CNC(C)Cc1ccccc1OC (stereo not drawn)
inactive: [1] | [2] | [3] | [4] | [5] | [6] | [7] | [8]

CN1C2CCC(C)(C)C1CC(OC(=O)C(O)(c1cccs1)c1cccs1)C2 (stereo not drawn)
inactive: [1] | [2] | [3] | [5] | [7] | [8]

C[C@@H]1CN(C2CCC(C#N)(c3ccc(F)cc3)CC2)CC[C@]1(C(=O)O)c1ccccc1 (stereo partly drawn)
inactive: [1] | [2] | [3] | [5] | [6] | [7]

C=CCOC(Cn1ccnc1)c1ccc(Cl)cc1Cl (stereo not drawn)
inactive: [1] | [2] | [3] | [5] | [7] | [8]

O=C1CN2CCOC2(c2ccccc2Cl)c2cc(Cl)ccc2N1 (stereo not drawn)
inactive: [1] | [2] | [3] | [5] | [7] | [8]

COP(=S)(OC)Oc1ccc(S(N)(=O)=O)cc1
inactive: [1] | [2] | [3] | [4] | [5] | [6] | [7] | [8]

C[N+]1(C)[C@@H]2CC[C@H]1CC(OC(=O)C(CO)c1ccccc1)C2 (stereo partly drawn)
inactive: [1] | [2] | [3] | [4] | [5] | [6] | [7] | [8]

NC(=O)OCCCc1ccccc1
inactive: [1] | [2] | [3] | [4] | [5] | [6] | [7] | [8]

C=CC[C@]1(O)CC[C@H]2[C@@H]3CCC4=CC(=O)CCC4=C3C=C[C@@]21C
inactive: [1] | [2] | [3] | [5] | [7] | [8]

Clc1ccc(CO/N=C(\Cn2ccnc2)c2ccc(Cl)cc2Cl)c(Cl)c1
inactive: [1] | [2] | [3] | [5] | [7]

CCCN(CCC)CCc1c[nH]c2ccccc12
inactive: [1] | [2] | [3] | [8]

CC[C@H](O)C(C[C@H](C)N(C)C)(c1ccccc1)c1ccccc1
inactive: [1] | [2] | [3] | [8]

CCc1ccc(C2CCNCC2)cc1
inactive: [1] | [2] | [3] | [8]

COc1cc(CC(C)N)cc2c1OCO2 (stereo not drawn)
inactive: [1] | [2] | [3] | [8]

CN(C)CCc1c[nH]c2ccc(O)cc12
inactive: [1] | [2] | [3] | [8]

CC(C)(C)OC(=O)c1ncn2c1[C@@H]1CCCN1C(=O)c1c(Br)cccc1-2
inactive: [1] | [2] | [3] | [8]

CCOC(C(=O)OCCN(C)C)(c1ccccc1)c1ccccc1
inactive: [1] | [2] | [3] | [8]

C[N+]1(CCC(C(N)=O)(c2ccccc2)c2ccccc2)CCCCC1
inactive: [1] | [2] | [3] | [8]

CCC(=O)OC1(c2ccccc2)CCN(C)CC1
inactive: [1] | [2] | [3] | [8]

ClC1=C(Cl)C2(Cl)C(CBr)CC1(Cl)C2(Cl)Cl (stereo not drawn)
inactive: [1] | [2] | [3] | [8]

C[C@H](CN1CCOCC1)C(C(=O)N1CCCC1)(c1ccccc1)c1ccccc1
inactive: [1] | [2] | [3] | [8]

CCOC(=O)NC(O)C(Cl)(Cl)Cl (stereo not drawn)
inactive: [1] | [2] | [3] | [8]

C[C@]12C=CC(=O)C=C1CC[C@@H]1[C@@H]2CC[C@@]2(C)[C@H]1CC[C@]2(C)O
inactive: [1] | [2] | [3] | [8]

O=C(CBr)Nc1ccc(Cl)cc1C(=O)c1ccccc1F
inactive: [1] | [2] | [3] | [8]

CCC1(CC)C(=O)NC(=O)NC1=O
inactive: [1] | [2] | [3] | [8]

CCN1CCCC1CNC(=O)C(O)(c1ccccc1)c1ccccc1 (stereo not drawn)
inactive: [1] | [2] | [3] | [8]

COc1ccc2[nH]cc(CCN(C(C)C)C(C)C)c2c1
inactive: [1] | [2] | [3] | [8]

Nc1ccc(Cl)cc1C(=O)c1ccccc1F
inactive: [1] | [2] | [3] | [8]

CCC1(c2ccccc2)CCC(=O)NC1=O (stereo not drawn)
inactive: [1] | [2] | [3] | [8]

COc1cc(C[C@@H](C)N)c(OC)cc1Br
inactive: [1] | [2] | [3] | [8]

C[C@H]1CNCCc2ccc(Cl)cc21
inactive: [1] | [2] | [3] | [8]

CC(=O)OC1(c2ccccc2)CCN(CCc2ccccc2)CC1
inactive: [1] | [2] | [3] | [8]

O=C(O)CCCCCCNC1c2ccccc2CCc2ccccc21
inactive: [1] | [2] | [3] | [8]

CN1CCc2cc(Cl)c(O)cc2[C@H]2c3ccccc3CC[C@@H]21
inactive: [1] | [2] | [3] | [8]

NC1(c2ccccc2)CCCCC1
inactive: [1] | [2] | [3] | [8]

COP(=S)(OC)Oc1ccc(Sc2ccc(OP(=S)(OC)OC)cc2)cc1
inactive: [1] | [2] | [3] | [8]

Sc1ccccc1Cl
inactive: [1] | [2] | [3] | [8]

CC1Sc2c(C(=O)O)c(=O)c3cc(F)c(N4CCNCC4)cc3n21 (stereo not drawn)
inactive: [1] | [2] | [3] | [8]

O=C(CCl)c1ccc(Cl)cc1Cl
inactive: [1] | [2] | [3] | [8]

C[C@]12CC[C@H]3[C@@H](CCC4=CC(=O)CC[C@@]43C)[C@@H]1CC[C@@H]2C(=O)O
inactive: [1] | [2] | [3] | [8]

CC[C@H]1C[C@@H]2C[C@H]3c4[nH]c5ccc(OC)cc5c4CCN(C2)[C@@H]13
inactive: [1] | [2] | [3] | [8]

CCS(=O)(=O)C(C)(C)S(=O)(=O)CC
inactive: [1] | [2] | [3] | [8]

CCOC(=O)NC(C)(C)Cc1ccc(Cl)cc1
inactive: [1] | [2] | [3] | [8]

c1cc2c(c(N3CCNCC3)c1)OCCO2
inactive: [1] | [2] | [3] | [8]

ClCCCN1CCN(c2cccc(Cl)c2)CC1
inactive: [1] | [2] | [3] | [8]

CCOC(=O)C(c1c(O)c2ccccc2oc1=O)c1c(O)c2ccccc2oc1=O
inactive: [1] | [2] | [3] | [8]

CN1C(=O)CN=C(c2ccccc2)c2cc(Cl)ccc21
inactive: [1] | [2] | [3] | [8]

CC(C)NCC(O)c1ccc(N)c(C#N)c1 (stereo not drawn)
inactive: [1] | [2] | [3] | [8]

CN(C)CCc1c[nH]c2cccc(O)c12
active: [9] 126 µM

Cc1ccc([N+](=O)[O-])[c]2c1[O][Hg]2
inactive: [9]

C[C@]12Cc3nonc3C[C@@H]1CC[C@@H]1[C@@H]2CC[C@@]2(C)[C@H]1CC[C@]2(C)O
inactive: [2] | [3] | [5] | [7]

Cc1ccc(O)cc1
inactive: [4] | [5] | [6] | [7]

C[C@]12CC[C@H]3[C@@H](CCC4=CC(=O)CC[C@@H]43)[C@@H]1CC[C@@H]2O
inactive: [2] | [3] | [8]

CCCCCCCCCCCCCCCCCCNC(=O)OC1CCN(C(=O)OC[C@H](COC(=O)N(Cc2cccc[n+]2CC)C(=O)c2ccccc2OC)OC)CC1
active: [4] 25.1 µM
inactive: [5]

CCN(CC)CC(=O)Nc1c(C)cccc1C
inactive: [4] | [5] | [6] | [7]
